# Screening data deposited in PubChem by Sanford-Burnham Center for Chemical Genomics.
# This is a sample that favours compounds with a hit; in the whole collection about 4.1% have one here.
# FAS-TE inh = inhibitors of human fatty acid synthase thioesterase domain | P49327 | recombinant FAS-TE, OMFH fluorogenic substrate, fluorescence endpoint | inhibition, % at 15 µM | 360,000 compounds, 0.67% hits | AID 602261;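 active means compounds whose normalised, plate-corrected inhibition of enzyme fluorescence in the single-dose primary screen is 50% or more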;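 further: 0% = DMSO with enzyme and 100% = substrate without enzyme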
# GRIN3A LBD mod = modulators (binders) of human NR3A ligand-binding domain | NR3A LBD differential scanning fluorimetry, Tm shift; 0% = protein alone, 100% = glycine-bound protein | Tm shift relative to glycine control, % at 25 µM | 340,000 compounds, 2.5% hits | AID 1259313;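 active means melting temperature shift of at least 10% of the positive control shift, at one fixed dose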
# MPTP inh = permeability transition pore inhibition | isolated mouse mitochondria, Ca2+ swelling absorbance, 30 min | 360,000 compounds, 1.4% hits | inhibition, % at 10 µM | AID 602449;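 active means inhibition of 50% or more, scaled per plate between neutral and stimulator controls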;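 further: 0% = DMSO wells given calcium and 100% = 1 mM EGTA wells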
# p-CIP stab down = p/CIP protein destabilization. Q05BA5. 290,000 compounds, 0.01% hits. F442A p/CIP-EGFP cells, EGFP fluorescence, 16 h. AID 1984. decrease of EGFP signal, % at 10 µM;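 active means EGFP signal decrease of at least 30% at 10 µM or well 3 SD below plate mean, unless failing retest; inactive means the rest, including hits failing retest or dose response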
# Target sequence (Q05BA5 1-1403): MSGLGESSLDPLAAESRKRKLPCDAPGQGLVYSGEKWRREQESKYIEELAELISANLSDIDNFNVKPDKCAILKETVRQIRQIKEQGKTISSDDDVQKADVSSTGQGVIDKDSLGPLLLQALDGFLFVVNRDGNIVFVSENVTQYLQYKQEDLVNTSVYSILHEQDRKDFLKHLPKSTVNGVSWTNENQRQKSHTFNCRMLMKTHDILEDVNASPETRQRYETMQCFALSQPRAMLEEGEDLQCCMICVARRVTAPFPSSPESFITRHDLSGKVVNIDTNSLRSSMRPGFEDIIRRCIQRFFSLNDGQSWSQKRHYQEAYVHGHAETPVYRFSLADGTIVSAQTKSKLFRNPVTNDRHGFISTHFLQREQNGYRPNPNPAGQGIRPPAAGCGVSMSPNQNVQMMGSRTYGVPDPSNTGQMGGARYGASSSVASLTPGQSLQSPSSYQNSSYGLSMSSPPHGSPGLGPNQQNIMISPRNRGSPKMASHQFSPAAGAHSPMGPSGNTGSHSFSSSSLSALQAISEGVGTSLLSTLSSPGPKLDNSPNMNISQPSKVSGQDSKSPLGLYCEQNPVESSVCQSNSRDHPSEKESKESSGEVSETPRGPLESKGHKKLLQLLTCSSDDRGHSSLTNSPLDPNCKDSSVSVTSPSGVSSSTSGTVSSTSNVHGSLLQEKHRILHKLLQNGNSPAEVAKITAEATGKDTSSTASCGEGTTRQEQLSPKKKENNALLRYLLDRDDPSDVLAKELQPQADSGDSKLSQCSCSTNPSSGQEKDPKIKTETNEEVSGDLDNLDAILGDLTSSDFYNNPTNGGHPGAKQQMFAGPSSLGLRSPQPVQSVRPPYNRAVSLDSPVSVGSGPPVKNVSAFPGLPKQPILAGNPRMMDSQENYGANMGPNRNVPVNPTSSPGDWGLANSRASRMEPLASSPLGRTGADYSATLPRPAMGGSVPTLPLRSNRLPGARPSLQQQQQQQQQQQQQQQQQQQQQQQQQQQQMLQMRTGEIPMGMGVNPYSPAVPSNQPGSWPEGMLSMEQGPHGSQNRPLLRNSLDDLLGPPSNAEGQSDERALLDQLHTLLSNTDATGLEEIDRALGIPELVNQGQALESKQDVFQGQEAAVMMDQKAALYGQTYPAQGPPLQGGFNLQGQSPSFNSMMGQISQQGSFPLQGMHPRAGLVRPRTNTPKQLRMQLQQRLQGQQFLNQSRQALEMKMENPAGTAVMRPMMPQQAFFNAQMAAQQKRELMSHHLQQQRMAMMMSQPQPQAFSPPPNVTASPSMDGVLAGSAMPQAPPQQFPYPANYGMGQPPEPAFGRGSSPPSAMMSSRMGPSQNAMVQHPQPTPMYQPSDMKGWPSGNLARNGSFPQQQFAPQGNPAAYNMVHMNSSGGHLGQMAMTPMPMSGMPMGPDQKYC
# MIN6 prolif = induces beta-cell replication in MIN6 cells; MIN6 cells proliferation, ATPlite luminescence, 48 h; cells starved in 0.2% serum; 100% = growth in 10% serum; proliferation, % at 10 µM; 330,000 compounds, 0.29% hits; AID 2380;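 active means compounds whose signal lies at least 3.5 SD above the mean of all wells on their plate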;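 further: 0% = DMSO-treated cells in low-serum medium and 100% = 10% serum control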
# Starred values were filed as active, the others as inactive; x = no result given.
SMILES,FAS-TE inh,GRIN3A LBD mod,MPTP inh,p-CIP stab down,MIN6 prolif
O=C(NCC1CC1)C1Cc2c(-c3ccc4c(c3)OCO4)ccnc2O1 (stereo not given),-5.4,x,0.2,x,x
CCNC(=O)N1C[C@H]2CON(C)[C@H]2C[C@H]1c1ccccc1Br,-5.8,x,0.5,x,x
Cc1ccc(S(=O)(=O)N2CCN(Cc3nc4sc5c(c4c(=O)[nH]3)CCCC5)CC2)cc1,32.9,-6.9,-2.0,1.2,0.0
Cc1[nH]nc(SCC(=O)Nc2cccc(O)c2)c1[N+](=O)[O-],-2.2,22.1*,0.2,12.4,-1.3
N#Cc1nc(-c2ccc(OCc3ccccc3)cc2)oc1NCc1ccco1,15.3,-0.7,-11.0,-12.2,-4.8
c1ccc(Sc2ncnc3c2oc2ccccc23)cc1,9.0,33.8*,-0.4,-15.0,4.7
CCCSc1nc2sc3c(c2c(=O)[nH]1)CCN(Cc1ccccc1)C3,-37.9,-4.3,-1.0,-32.9,-0.9
COc1ccc(C)cc1S(=O)(=O)N1CCCC(N2CCN(c3ccccc3)CC2)C1 (stereo not given),1.4,x,0.0,x,x
Cc1ccc(C(CNS(=O)(=O)c2ccccc2)N2CCN(C)CC2)cc1 (stereo not given),-4.6,1.0,-0.6,x,0.2
CN(CC(=O)Nc1cccc(F)c1)C(=O)Cc1ccsc1,-1.5,x,-0.1,x,x
CCOC(=O)c1nn(-c2ccc(Cl)cc2)c2nnc(Cc3ccccc3)c(=O)n12,8.4,10.2*,-16.7,-10.8,1.5
NN=C1c2ccccc2C(=O)C1C(=O)C(c1ccccc1)c1ccccc1 (stereo not given),9.9,12.5*,12.0,x,x
COc1cccc(S(=O)(=O)NCc2ccc(C(=O)Nc3cccc(Cl)c3)cc2)c1,27.0,15.1*,2.4,4.6,-3.3
CC(C)CN1C(=O)c2ccc(C(=O)Nc3ccccn3)cc2C1=O,-8.6,-1.0,0.5,1.5,0.1
COc1cc(CN(C2CC2)S(=O)(=O)c2ccccc2Br)cc(OC)c1,23.2,14.0*,0.3,x,x
Cc1ccc2nc(NC(=O)CCNS(=O)(=O)c3cccs3)sc2c1,7.7,-5.6,6.3,-2.4,-2.9
COc1ccccc1Cn1c(/C=C/c2ccccc2)nc2ccccc21,29.2,11.2*,5.7,-32.0,0.0
O=C(/C=C/c1cccs1)NC(=S)Nc1ccc(S(=O)(=O)Nc2ccccc2C(F)(F)F)cc1,47.2,27.5*,47.6,-28.9,-2.7
CC(C)(C)c1ccc(CC(=O)N2CCC2(C)C(=O)NS(=O)(=O)c2ccc(Cl)s2)cc1 (stereo not given),-7.4,x,1.9,x,x
CC(=O)C1=C(NC(=O)c2ccccc2F)C[C@@H]2[C@H]1C2(C)C,11.5,13.6*,-2.5,-2.4,-1.8
Cn1c(N)c(C(=O)N/N=C/c2ccccc2)sc1=S,3.0,32.8*,-0.9,0.2,-2.9
O=C(Cc1c(C(=O)O)[nH]c2ccc(Cl)cc12)Nc1ccc2c(c1)OCCO2,8.6,11.6*,0.2,-8.2,-1.8
CC(=O)Oc1ccc(C(=O)Cc2ccc3ccccc3n2)c(O)c1C,13.3,11.6*,3.9,-17.1,-3.6
CC(C)NC(=O)C1(C)CN(S(C)(=O)=O)CC(=O)N1CC(F)(F)F (stereo not given),x,x,-1.3,x,x
Nc1c(Cl)ncnc1NCCO,-7.0,-2.1,0.4,-7.4,-2.3
SMILES,FAS-TE inh,GRIN3A LBD mod,MPTP inh,p-CIP stab down,MIN6 prolif
N#CCCn1cc(C(=O)Nc2ccc([N+](=O)[O-])cc2)c(-c2cc3ccccc3o2)n1,5.5,13.9*,1.6,-1.0,-3.4
CCOC(=O)C1Oc2ccccc2C(c2ccc(OC)cc2)=C1C(=O)OC (stereo not given),15.7,12.7*,0.5,x,x
CN1CCN(C(=O)c2cc3c(c(-c4cccc(-c5cc6ccccc6o5)c4)n2)[C@@H](CCO)N(S(=O)C(C)(C)C)C3)CC1 (stereo not given in full),-8.4,x,-0.4,x,x
Nc1ccccc1C#CC(=O)c1ccccc1,15.4,4.9,1.8,-16.8,-5.0
O=C1OCCN1C(=O)[C@H]1[C@H](c2ccc([N+](=O)[O-])cc2)C(c2cccc(Cl)c2)=NN1c1ccccc1,89.3*,13.4*,1.4,-3.1,-8.3
O=C(N/N=C/c1ccncc1)c1cccs1,-4.7,-1.0,-0.6,0.0,-2.8
CCCCNC(=O)C1c2ccccc2OCC(=O)N1CCOC (stereo not given),-9.0,x,-1.4,x,x
